# High-throughput results deposited in PubChem by National Center for Advancing Translational Sciences (NCATS).
# The entries come from a sample that favours hits as a whole.
# a7 integrin act: qHTS for Activators of Integrin-Mediated Alleviation for Muscular Dystrophy; alpha7betagal myoblasts, beta-gal FDG fluorescence, 48 h; Potency, µM (doses to about 38.3 µM), for inactives: at the top dose activation, most hits filed as activators; 350,000 tested, 0.064% active; AID 624291, 2012;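 note: potency is the fitted concentration of half-maximal effect; 100% = response of the positive control SU9516; nearly all actives have a fitted effect of over 60% in size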
#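 Alpha7betagal+/- myoblasts (passage 13) were plated 16-24 hr, then exposed to compounds (1:260 dilution of DMSO stock) for 48 hours at 37C. After MPER lysis, β-galactosidase reporter activity was read as FDG fluorescence (ex 480/em 540) after 30 minutes.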
# Glioma ERSR ind: qHTS for Inducers of the Endoplasmic Reticulum Stress Response (ERSR) in Human Glioma: qHTS; Potency, µM, without a hit: top-dose activation, most hits filed as activators; AID 602332, 2012; U87-MG GRP78 promoter luciferase reporter, 16 h; 420,000 tested, 0.02% active; note: potency is the fitted concentration of half-maximal effect; series mostly up to about 76 µM; % of control where 0% means no effect; nearly all actives have a fitted effect of over 35% in size
#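 ERSR induction read as luciferase luminescence (Bright-Glo, 10 min at room temperature) in stably transfected human U87-MG glioma cells exposed to compounds for 16 h, using GRP78 as sensor.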
# ClpP mod: qHTS Assay for Activators of ClpP. ATP-dependent Clp protease proteolytic subunit (Bacillus subtilis (strain 168)), P80244. purified B. subtilis ClpP, FRET peptide cleavage, 20 min. Potency, µM (highest dose often 57.5 µM), for the others: top-dose activity change, negative = active. 340,000 tested, 1.9% active; active = well fitted falling curve with a large enough effect; inconclusive = small, poorly fitted or top-dose-only effect; inactive = no such curve, though single readings can be large or run the other way; note: potency is the fitted concentration of half-maximal effect; the source files actives as falling curves though it sought activators and does not explain the sign; nearly all actives have a fitted effect of over 65% in size
#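 ClpP 10 microg/mL final, pH 8 Tris/KCl buffer with BSA, glycerol, Tween-20; compound pinned in; FRET-FV substrate; RT 20 min; Ex320/Em430; ΔFRET vs ADEP 5.8 microM, DMSO, no enzyme.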
# Apoferritin bind: qHTS Assay for Identification of Novel General Anesthetics. Ferritin light chain (Equus caballus), P02791. apoferritin/1-aminoanthracene competitive binding, fluorescence. Potency, µM (series often up to 77.5 µM), without a hit: at the top dose activity change, negative = displacement, usual class: inhibitors. 350,000 tested, 0.074% active. AID 485281, 2010; note: potency is the fitted concentration of half-maximal effect; % is set by controls: 0 for no effect and ±100 for the full control effect; nearly all actives have a fitted effect of over 20% in size
#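 10 uM apoferritin + 50% sat. 1-AMA, PBS; cpd 10 min RT; Ex380/Em535 endpoint; normalized to free probe vs complex; 4-param Hill fit; propofol titration as pos. ctrl.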
# CBFb RUNX1 block: qHTS Assay for Compounds Blocking the Interaction Between CBF-beta and RUNX1 for the Treatment of Acute Myeloid Leukemia; Runt-related transcription factor 1 (Homo sapiens) + Core-binding factor subunit beta …; AlphaScreen CBFb-His/RUNX1-biotin binding, biochemical; Potency, µM (top dose mostly 59.8 µM), without a hit: at the highest dose activity, negative = inhibition, usual class: inhibitors; 230,000 tested, under 10 active; note: % of control where 0% means no effect
# Target sequence (Q01196 whole entry, looked up): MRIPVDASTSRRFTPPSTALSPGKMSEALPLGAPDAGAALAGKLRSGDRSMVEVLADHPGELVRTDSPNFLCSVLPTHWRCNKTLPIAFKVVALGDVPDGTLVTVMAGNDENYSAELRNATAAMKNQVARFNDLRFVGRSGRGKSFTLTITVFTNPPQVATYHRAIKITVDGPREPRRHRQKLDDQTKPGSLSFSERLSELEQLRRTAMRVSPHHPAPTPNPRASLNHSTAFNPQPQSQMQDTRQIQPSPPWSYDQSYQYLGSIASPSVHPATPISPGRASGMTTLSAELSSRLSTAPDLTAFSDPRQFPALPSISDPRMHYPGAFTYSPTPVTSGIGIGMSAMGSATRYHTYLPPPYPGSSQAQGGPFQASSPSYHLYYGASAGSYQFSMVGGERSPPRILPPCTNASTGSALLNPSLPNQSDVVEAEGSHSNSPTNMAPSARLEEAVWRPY
# Target sequence (Q13951 whole entry, looked up): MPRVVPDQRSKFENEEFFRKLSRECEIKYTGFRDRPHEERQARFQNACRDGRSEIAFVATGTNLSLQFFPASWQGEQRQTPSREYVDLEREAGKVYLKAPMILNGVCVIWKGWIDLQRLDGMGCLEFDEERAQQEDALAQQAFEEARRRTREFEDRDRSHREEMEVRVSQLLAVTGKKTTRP
#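 AlphaScreen proximity signal reports loss of binding between His-tagged CBF-beta and biotin-labelled RUNX1, each at 30 nM. Proteins are pre-associated for 20 minutes, compounds added for 15 minutes, then beads for 90 minutes, all at ambient temperature.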
# N370S GC mod: qHTS Assay for Inhibitors and Activators of N370S glucocerebrosidase as a Potential Chaperone Treatment of Gaucher Disease | Lysosomal acid glucosylceramidase (Homo sapiens), P04062 | N370S GC spleen homogenate, 4MU-glucoside fluorescence | Potency, µM (top dose mostly 59.4 µM), inactives show at the top dose activity change, negative = inhibition, actives largely listed as inhibitors | 330,000 tested, 0.092% active | AID 2101, 2009;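 note: potency is the fitted concentration of half-maximal effect; 0% = full enzyme activity and -100% = no enzyme basal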
# An asterisk follows results filed as active; ? = inconclusive; . = no result shown; [ ] = remark or other dose. Unless noted, calls come from the whole dose curve; as a rule, active = well fitted curve in the direction sought with a large enough effect; inconclusive = small, poorly fitted or top-dose-only effect, or another doubt; inactive = no such curve, though single readings can be large; an effect the other way counts as inactive or inconclusive.
SMILES,a7 integrin act,Glioma ERSR ind,ClpP mod,Apoferritin bind,CBFb RUNX1 block,N370S GC mod
Nc1c(C(=O)NC2CCCCC2)nsc1C(=O)OCC(=O)NC1CCCCC1,-12.4%,-4.1%,25.1µM*,-10.3%,3.3%,5.1%
CCc1ccccc1NC(=O)CN1CCN(C(=O)C(C)NC(=O)c2ccc(Cl)cc2)CC1 (stereo not drawn),12.3%,-4.0%,15.8µM*,.,.,-11.8%
O=C(NN1CCCC1)NS(=O)(=O)c1ccc(Cl)cc1,.,-4.0%,.,.,.,.
O=C(O)CC(C(=O)O)c1cn(Cc2ccccc2)c2ccccc12 (stereo not drawn),9.2%,-1.4%,28.2µM*,-17.3%,-20.3%,-10.1%[2.35 µM]
Cc1noc(C)c1C(=O)NCCc1ccccc1,-21.0%,2.2%,-0.8%,-3.7%,-1.0%,21.8%
COc1cc2c(cc1OC)[C@@H](Cc1cc(OC)c(OC)c(OC)c1)[N@+](C)(CCCOC(=O)CC/C=C/CCC(=O)OCCC[N@+]1(C)CCc3cc(OC)c(OC)cc3[C@H]1Cc1cc(OC)c(OC)c(OC)c1)CC2,.,-3.5%,.,.,.,.
CC(=O)NCN1CCN(CNC(C)=O)CC1,-3.8%,-0.1%,25.1µM*,-6.6%,4.9%,-8.7%
O=C(OCC1(COC(=O)c2cccnc2)CCCC(COC(=O)c2cccnc2)(COC(=O)c2cccnc2)C1O)c1cccnc1,.,-5.3%,.,.,.,.
COc1ccc(CN2CCN(C(C)=O)CC2)cc1OC1CCN(C(=O)c2ccc3[nH]c(C)c(C)c3c2)CC1,.,-3.1%,.,.,.,.
Cc1cccnc1-c1cccc2c1OC(CNC(=O)/C=C/c1cccs1)C2 (stereo not drawn),.,-1.5%,.,.,.,.
COc1cccc(C(=O)NCC(=O)N2CCC3(CC2)NCCc2[nH]cnc23)c1,11.2µM*,8.1%,1.3%,8.3%,.,-1.5%
Cc1cc(C)cc(N(CC(=O)O)S(=O)(=O)c2c(C)[nH]c(=O)[nH]c2=O)c1,0.0%,-1.3%,.,3.8%,2.1%,-17.1%
CCOC(=O)C1=C(C)NC2=C(C(=O)CCC2)C1c1cccs1 (stereo not drawn),2.7%,-6.3%,?,6.4%,5.7%,5.9%
O=C1/C(=C/c2ccsc2)CC/C1=C\c1cccs1,.,-8.6%,.,.,.,.
O=C(CSc1nccn1-c1ccccc1)c1ccc(Cl)cc1,16.1%,1.4%,3.7%,-20.1%,-17.3%,7.9%
NC(=O)c1ccc2nc(-c3ccccc3)c(-c3ccccc3)nc2c1,-3.3%,-4.0%,4.0%,0.7%,.,-0.7%
COC(=O)[C@@H]1CCCN1Cc1ccc2c(c1)CN(Cc1ccc3c(c1)CCO3)CCO2,.,-2.1%,.,.,.,.
COc1cc(-c2nc(Cn3nnc(C(=O)Nc4ccccc4)c3C)c(C)o2)cc(OC)c1OC,.,-3.0%,28.2µM*,2.4%,.,.
Cc1nn(CCCC(=O)Nc2cc(Oc3ccccc3)cc([N+](=O)[O-])c2)c(C)c1[N+](=O)[O-],-21.9%,-2.4%,25.1µM*,-12.9%,-13.2%,-6.8%
CCc1ccc2oc(=O)cc(CN(C)Cc3ccccc3)c2c1,-17.0%,-6.4%,15.8µM*,1.0%,24.3%,19.1%
CCOC(=O)c1c(-c2ccccc2)nc2c(C)cccn12,2.5%,0.1%,-6.3%,-11.1%,1.6%,9.3%
COc1ccccc1Nc1ncnc2scc(-c3ccc(F)cc3)c12,.,-1.7%,28.2µM*,-5.3%,.,.
Cc1ccc(Nc2ncnc3sc(C)c(C)c23)cc1,-13.2%,2.6%,-5.0%,-10.3%,6.9%,8.9%
CC(=O)N1CCN(CC(=O)Nc2ccccc2Sc2ccc(Cl)cc2)CC1,-27.7%,-1.6%,0.6%,0.3%,3.3%,-0.1%
